Screening results deposited in PubChem BioAssay by several laboratories.
MEKK2mut PB1 HTS – signal of MEK5 binding to mutant human MEKK2 PB1 domain; AID 1530; bead flow cytometry, Alexa488-MEK5 binding to MEKK2 mutant; percent response, % at 10 µM; actives 0.35% (n = 290,000); in the data active = percent response above about 24%, passing the limit was not always enough
MEKK2wt PB1 HTS – raises or lowers MEK5 binding to wildtype human MEKK2 PB1 domain; bead flow cytometry, Alexa488-MEK5 binding to MEKK2 WT; actives lie on both sides; actives 1.1% (n = 290,000); binding response (% of control), % at 10 µM; in the data active = binding response below about 67% or above about 130%
Mot1-301 SUMO – blocks SUMOylation pathway, rescuing yeast Mot1-301 growth | S. cerevisiae Mot1-301 growth rescue, ATP luminescence, 38.5C; percent above DMSO median, 100 means doubled | growth rescue, % at 18.8 µM | AID 2716 | actives 1% (n = 320,000);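 active = every valid replicate shows activation above 250% relative to neutral control wells; inactive = the rest, any valid replicate at or below 250%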;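 note: OY570 slx delta 5 strain wells were the positive control but not used for scaling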
CHT allo act – allosteric activators of human choline transporter CHT; Q9GZV3; CHT-expressing cells, membrane potential dye, choline EC20; active compounds read high; LV-AA mutant CHT in HEK293 cells; B-score at 10 µM; actives 0.49% (n = 310,000); AID 488977;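 active = initial fluorescence not abnormally high and integrated response B-score, plate-corrected, over 3 SD above library mean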
Target sequence (Q9GZV3 whole entry, looked up): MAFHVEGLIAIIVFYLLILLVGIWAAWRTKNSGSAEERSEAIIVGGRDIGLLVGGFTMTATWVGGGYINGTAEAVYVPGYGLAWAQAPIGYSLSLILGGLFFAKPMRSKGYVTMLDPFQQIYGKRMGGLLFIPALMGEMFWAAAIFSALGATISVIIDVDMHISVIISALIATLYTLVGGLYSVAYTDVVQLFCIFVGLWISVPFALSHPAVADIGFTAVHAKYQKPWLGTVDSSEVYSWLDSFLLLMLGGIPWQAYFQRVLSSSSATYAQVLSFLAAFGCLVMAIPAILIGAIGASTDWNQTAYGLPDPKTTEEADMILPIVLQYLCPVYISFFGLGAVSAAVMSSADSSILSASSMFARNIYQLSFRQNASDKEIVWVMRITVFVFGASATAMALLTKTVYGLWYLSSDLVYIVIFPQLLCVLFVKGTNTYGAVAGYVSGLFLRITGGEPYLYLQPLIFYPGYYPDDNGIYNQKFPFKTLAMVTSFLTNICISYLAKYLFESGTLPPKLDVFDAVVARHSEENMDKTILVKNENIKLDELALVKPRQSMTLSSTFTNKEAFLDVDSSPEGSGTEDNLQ
MEKK3 PB1 HTS – raises or lowers MEK5 binding to the human MEKK3 PB1 domain; Q99759; bead-based flow cytometry, Alexa488-MEK5 binding to MEKK3; actives lie on both sides; 0 = blocked by unlabeled MEK5, 100 = vehicle; binding response (% of control), % at 10 µM; actives 1.4% (n = 290,000);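 active = binding response more than 3 SD above or below the average of its plate-row segment, actives on both sides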;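 note: Alexa488 bead fluorescence after subtracting the streptavidin-only scavenger bead signal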
CHT block – human CHT choline transport inhibition; CHT-expressing cells, membrane potential dye, choline response; active compounds read low; B-score at 10 µM; actives 0.86% (n = 310,000);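 active = B-score over 3 SD under the library average, and starting fluorescence ratio not unusually high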;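 note: choline stimulus applied at its EC90 after an EC20 pre-addition; B-score computed on integrated fluorescence ratio after choline addition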
MEKK2wt confirm – raises or lowers MEK5 binding to wildtype human MEKK2, retest; binding response (% of control), % at 10 µM; actives 2.4% (n = 5,900); bead flow cytometry, Alexa488-MEK5 binding to MEKK2 WT; actives lie on both sides; shares compounds with MEKK3 PB1 HTS; in the data active = binding response below about 16% or above about 210%; inactive = in between
MEKK2mut-MEK5 – signal of MEK5 binding to mutant human MEKK2, retest. actives 2% (n = 5,900). percent response, % at 10 µM. shares compounds with MEKK3 PB1 HTS. bead flow cytometry, Alexa488-MEK5 binding to MEKK2 mutant; in the data active = percent response mostly above about 71%, no sharp cut-off; inactive = mostly below about 38%;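 note: higher means compound restores mutant binding toward wildtype level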
MEKK3 confirm – MEKK3-MEK5 PB1 inhibition, single concentration confirmation; shares compounds with MEKK3 PB1 HTS; bead flow cytometry, Alexa488-MEK5 binding to MEKK3; active compounds read low; binding response (% of control), % at 10 µM; actives 1.8% (n = 5,900); AID 1894;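 active = binding response below 72% of control, or above a set upper limit, though filed actives all read lower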;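 note: 100% = DMSO only wells and 0% = binding blocked by excess unlabeled MEK5; lower values mean stronger disruption of MEK5 binding to MEKK3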
Yeast Mot1 SUMO – yeast SUMO pathway inhibition in dose response; shares compounds with Mot1-301 SUMO; S. cerevisiae Mot1-301 galactose growth, ATP luminescence, 24 h; -100 = growth of slx-deleted rescue strain; growth activity, percent, % at 42 µM; 2,300 tested, under 10 active; AID 493004;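 active = Signal drops as the depositor expects, and the fitted half-maximal dose is no more than ten times the top valid tested dose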;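 note: more negative values mean stronger growth rescue toward the control strain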
CHT block conf – confirmation of human choline transporter CHT inhibitors; shares compounds with CHT block; CHT-expressing cells, choline membrane potential dye; LV-to-AA substituted CHT, HEK293 cells; CHT activity remaining % of control (active compounds read low), % at 10 µM; actives 70% (n = 2,400); AID 493221;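 active = choline transporter activity left, mean of duplicates at 10 µM, below buffer-only control mean minus 3 SD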;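 note: depolarization triggered by choline at its EC90 following an EC20 pre-addition; 0% = hemicholinium-3 full block and 100% = buffer-only control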
HEK293 MPD ctr – activity in parental HEK293 cells lacking CHT. shares compounds with CHT block. membrane potential dye, choline response; active = decrease or increase beyond buffer ±3SD. actives 4% (n = 2,400). membrane potential ratio readout (active if shifted either direction beyond buffer ±3SD; no single direction) at 10 µM. AID 493222;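 note: parental cells lack the transporter so any hit is non-specific; ratio is peak minus trough fluorescence over baseline after EC90 choline challenge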
Active calls of the source: *; i = inactive; / = no result shown; ! = not active in a repeat; [ ] = remark or other dose. In the library only some 4.1% were active in any assay of this set; here they are far more common.

SMILES	MEKK2mut PB1 HTS	MEKK2wt PB1 HTS	Mot1-301 SUMO	CHT allo act	MEKK3 PB1 HTS	CHT block	MEKK2wt confirm	MEKK2mut-MEK5	MEKK3 confirm	Yeast Mot1 SUMO	others
O=C(Nc1cccc(Cl)c1)OC1CN2CCC1CC2 (stereo not drawn)	27	147*	60	i	110	i	125	8	98	/
COC(=O)C(=O)N1CC2(C)CNCC(C)(C1)C2=O	-7	83	-33	i	101	i	/	/	/	/
Cc1cc(Cl)ccc1C(=O)C1CCCN(C2CCSCC2)C1 (stereo not drawn)	3	104	249	i	98	i	/	/	/	/
Fc1ccc(C(OCCN2CCN(CCCc3ccccc3)CC2)c2ccc(F)cc2)cc1	26*	235*	-11	i	112	i	187	41	109	/
Cc1cc(C=C2C(=O)N(C)C(=S)N(C)C2=O)c(C)n1C1CCCC1	-13	55*[inhibitor]	-15	i	84	i	98	-1	101	/
COc1ccc(C2SCC(=O)Nc3c2c(=O)[nH]n3C2CCCCC2)cc1 (stereo not drawn)	-4	93	824*	i	99	i	/	/	/	0
O=C1NC(=O)C(=Cc2coc3ccccc3c2=O)C(=O)N1	184*	282*	50	i	121	-9.5*	99	-2	103	/	CHT block conf=46%*;HEK293 MPD ctr=i
ClCCN1CCN(c2ccnc3cc(Cl)ccc23)CC1	20	154*	-3	i	107	i	112	9	104	/
c1ccc2c(CN3CCCCCC3)c[nH]c2c1	-9	89	-3	i	94	-6*	/	/	/	/	CHT block conf=37%*;HEK293 MPD ctr=i
Cc1ccc(NC(=O)[C@@H](NC(=O)N2C[C@H]3C[C@@H](C2)c2cccc(=O)n2C3)C(C)C)cc1	5	105	-17	i	105	i	/	/	/	/
CCC1C(c2ccccc2)NC(c2ccccc2)CC1(O)c1ccc(F)cc1 (stereo not drawn)	43	152*	683*	i	107	i	122	17	108	0
CC[N+](CC)(CC#CCO)CC#Cc1ccccc1	17	131	-1	i	105	-8.6*	/	/	/	/	CHT block conf=35%*;HEK293 MPD ctr=i
COC(=O)C1=C(c2ccc(OCc3ccccc3)cc2)C[C@@H]2CC[C@H]1N2C(=O)NCc1cccc(C(F)(F)F)c1	/	/	2	/	/	/	/	/	/	/
CN1CCc2c([nH]c3ccccc23)C1	2	102	-8	i	99	i	/	/	/	/
c1ccc(CC(NCc2ccco2)c2ccccc2)cc1 (stereo not drawn)	0	112	4	i	129*	i	103	6	103	/
Cc1c(C(=O)O)cc(-c2ccccc2)n1Cc1ccccc1	3	102	-15	i	101	-6.3*	/	/	/	/	CHT block conf=7.3%*;HEK293 MPD ctr=-35*
CC(Cc1ccccc1)N1Cc2ccccc2C1 (stereo not drawn)	5	108	-5	i	104	i	/	/	/	/
CS(=O)(=O)Nc1ccc(Cc2noc(-c3ccc4[nH]cc(CCN)c4c3)n2)cc1	11	156*!	4	i	107	i	131	11	99	/
CC[C@@H]1C=CC=CC[C@H](C)[C@@H](O)[C@@H](C)C(=O)[C@H](C)[C@@H](O)[C@H](C)C(=O)[C@H](C)[C@@H](O)[C@H](C)C=CC(=O)O[C@H]2[C@@H](C)[C@@H](CC1)O[C@@]1(CC[C@@H](C)[C@@H](C[C@H](C)O)O1)[C@@H]2C	2	106	8	i	103	i	/	/	/	/
Cc1c(Br)c(=O)oc2cc(OCC(=O)N3C[C@H]4C[C@@H](C3)c3cccc(=O)n3C4)ccc12	1	104	6	i	100	i	/	/	/	/
O=C1NC(=O)N(C2CCCCC2)C(=O)C1C1c2ccccc2C(=O)N1Cc1ccccc1 (stereo not drawn)	-12	87	12	i	76*[inhibitor]	i	108	4	106	/
CN(C/N=C(\N)N[N+](=O)[O-])S(=O)(=O)c1ccccc1	-2	100	32	i	113	i	/	/	/	/
CC1=NCCc2c1[nH]c1ccccc21	24	108	-4	i	93	-7.8*	/	/	/	/	CHT block conf=34%*;HEK293 MPD ctr=i
Cc1cccc(CCNCc2cc3cccc(C)c3[nH]c2=O)c1	14	116	67	i	108	-12*	/	/	/	/	CHT block conf=8.5%*;HEK293 MPD ctr=i
FC(F)(F)c1ccc2c(c1)N(CCCN1CCN(CCCl)CC1)c1ccccc1S2	24*	173*	3	i	101	i	155	25	105	/
SMILES	MEKK2mut PB1 HTS	MEKK2wt PB1 HTS	Mot1-301 SUMO	CHT allo act	MEKK3 PB1 HTS	CHT block	MEKK2wt confirm	MEKK2mut-MEK5	MEKK3 confirm	Yeast Mot1 SUMO	others
C/C(=N\N1CCCCCC1)c1c(O)n(C)c(=O)n(C)c1=O	6	96	55	i	99	i	/	/	/	/
Cc1cc(/C=C2\C(=O)NC(=S)N(C)C2=O)c(C)n1C1CCCCC1	7	88	8	i	105	i	/	/	/	/
Cn1cccc1/C=C1/C(=O)NC(=O)N(Cc2ccc(F)cc2)C1=O	0	93	5	i	101	i	/	/	/	/
Fc1ccc(C(OCCN2CCCC2)c2ccc(F)cc2)cc1	-1	107	-8	i	99	i	/	/	/	/
CC(C)(C)n1cc(C(=O)c2ccc3ccccc3c2O)cn1	-2	100	-16	i	129*	i	103	-1	100	/
COc1ccc2c(c1)[C@@]13CCC=C[C@H]1[C@@H](C2)NCC3	/	/	455*	i	/	i	/	/	/	0
CN(C)C1(c2nnnn2-c2ccc(Cl)cc2)CCCCC1	5	106	737*	i	104	i	/	/	/	0
